High-throughput results from PubChem BioAssay.
HP1b chromo inh = HTS for Inhibitors of HP1-beta Chromodomain Interactions with Methylated Histone Tails | AlphaScreen HP1-beta / biotin-H3K9me3 peptide binding | Potency, µM (titrated, usually from 114 µM), hits mostly inhibitors | hit rate 0.56% among 390,000 | AID 540317, 2011; also: nearly all actives have a fitted effect of over 70% in size
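HP1-beta protein (50 nM final) preincubated 30 min at room temperature with biotinylated H3(1-18)K9me3 peptide (50 nM) in PBS pH 7.4, 0.01% Tween-20, then compound added for 30 min. AlphaScreen streptavidin donor/nickel chelate acceptor beads (10 ug/mL final), 30 min dark, luminescence read.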
JMJD2A Tudor inh = qHTS Assay for Inhibitors of JMJD2A-Tudor Domain; Lysine-specific demethylase 4A (Homo sapiens), O75164; AlphaScreen JMJD2A-Tudor / H3K4me3 peptide binding; Potency, µM (highest dose often 114 µM), usual class: inhibitors; hit rate 4.4% among 390,000; AID 504339, 2011; also: nearly all actives have a fitted effect of over 50% in size
G9a block = qHTS Assay for Inhibitors of Histone Lysine Methyltransferase G9a; hit rate 8.8% among 350,000; AID 504332, 2011; Histone-lysine N-methyltransferase EHMT2 (Homo sapiens), Q96KQ7; Potency, µM (top dose mostly 102 µM), most hits filed as inhibitors; G9a H3K9 monomethylation, AlphaScreen, 2 h; also: nearly all actives have a fitted effect of over 75% in size
Target sequence (Q96KQ7 913-1193 limits assumed): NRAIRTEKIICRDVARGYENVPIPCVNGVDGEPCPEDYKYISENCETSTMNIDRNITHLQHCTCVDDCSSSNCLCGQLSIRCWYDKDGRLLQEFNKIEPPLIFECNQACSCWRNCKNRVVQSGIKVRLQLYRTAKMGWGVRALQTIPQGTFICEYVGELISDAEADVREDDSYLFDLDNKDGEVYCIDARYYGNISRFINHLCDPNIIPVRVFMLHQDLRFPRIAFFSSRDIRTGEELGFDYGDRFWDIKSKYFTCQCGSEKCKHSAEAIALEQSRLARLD
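G9a (20 nM) was preincubated 15 min with compound, then reacted 2 h at room temperature with 500 nM biotin-H3K9 peptide and 20 µM SAM. Monomethyl-H3K9 detected by AlphaScreen using anti-H3K9me1 antibody.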
BAZ2B inh = qHTS Assay for Inhibitors of BAZ2B; Bromodomain adjacent to zinc finger domain protein 2B (Homo sapiens), Q9UIF8; AlphaScreen BAZ2B-H3K14Ac peptide displacement; hit rate 4.4% among 360,000; Potency, µM (series often up to 114 µM), hits mostly inhibitors; also: nearly all actives have a fitted effect of over 60% in size
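Complex of BAZ2B and biotin-H3K14Ac (50 nM apiece) forms over 30 min at RT, then faces library compounds up to 110 uM for another 30 min; AlphaScreen beads added, 20 min dark incubation, luminescence read.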
PLK1 PBD block = qHTS for Inhibitors of PLK1-PDB (polo-like kinase 1 - polo-box domain): Primary Screen; AID 720504, 2013; hit rate 2.8% among 360,000; Potency, µM, most hits filed as inhibitors; Plk1 PBD binding of FITC phosphopeptide, fluorescence polarization; also: series mostly up to about 57 µM; nearly all actives have a fitted effect of over 65% in size
PI5P4Ka inh = qHTS for Inhibitors of phosphatidylinositol 5-phosphate 4-kinase (PI5P4K) | PI5P4Kalpha enzyme, ADP-Glo luminescence, 60 min; active compounds read low | max response, % | hit rate 1.2% among 330,000; active = max response of -50% or lower; inconclusive = between -30% and -50%; inactive = -30% or higher; also: value at the top dose of about 77 µM
Target sequence (P48426 whole entry, looked up): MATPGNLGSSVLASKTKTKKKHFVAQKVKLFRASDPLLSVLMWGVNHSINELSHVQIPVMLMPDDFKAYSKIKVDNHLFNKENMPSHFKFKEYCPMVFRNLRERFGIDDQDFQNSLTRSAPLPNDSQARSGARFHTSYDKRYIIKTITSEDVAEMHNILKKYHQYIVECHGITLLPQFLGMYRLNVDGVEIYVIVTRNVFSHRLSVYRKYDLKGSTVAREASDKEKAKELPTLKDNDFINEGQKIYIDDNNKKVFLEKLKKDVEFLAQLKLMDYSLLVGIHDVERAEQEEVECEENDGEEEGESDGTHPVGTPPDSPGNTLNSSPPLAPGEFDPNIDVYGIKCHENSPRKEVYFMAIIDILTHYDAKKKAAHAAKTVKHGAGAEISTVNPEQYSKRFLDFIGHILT
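qHTS, 1536-well: enzyme/substrate mix, compound by pin tool, 5 microM ATP final; RT 60 min; ADP-Glo reagents 1 (45 min) then 2 (30 min); luminescence.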
Hits are given with their value; n = inactive; u = inconclusive; x = no result shown; [ ] = remark or other dose. An excerpt weighted towards active compounds, which were near 12% of everything screened. Unless noted, calls follow the shape of the dose curve; as a rule, active = well fitted curve in the direction sought with a large enough effect; inconclusive = small, poorly fitted or top-dose-only effect, or another doubt; inactive = no such curve, though single readings can be large; an effect the other way counts as inactive or inconclusive.

SMILES	HP1b chromo inh	JMJD2A Tudor inh	G9a block	BAZ2B inh	PLK1 PBD block	PI5P4Ka inh
O=C(O)c1ccc(/C=N/n2c(C3CCCCC3)n[nH]c2=S)cc1	n	3.5µM	10µM	n	n	n
COc1ccc(NS(=O)(=O)c2cc(NC(=O)c3cnc(C)cn3)ccc2N2CCCC2)cc1	n	n	n	n	n	n
O=S1(=O)CCC(NC2CCCC2)C1 (stereo not drawn)	n	n	n	n	n	n
COc1ccccc1CNC(=O)C1CCN(S(=O)(=O)c2c(C)noc2/C=C/c2c(C)cc(C)cc2C)CC1	n	n	n	n	x	x
C/C(=N\Nc1ccc(Cl)cc1)c1ccccn1	n	u	3.55µM	u	n	x
CCOC(=O)C1=C(C)N(CC(C)C)C(=O)/C1=C\c1ccc(OCC(=O)Nc2ccccc2)cc1	n	n	50.1µM	n	n	n
Oc1ccc(N=Nc2ccc3c(c2)OCCO3)c(O)c1	n	40µM	u	u	n	u
Cc1cc(C(=O)N2CCC2(C)C(=O)Nc2ccc3[nH]ncc3c2)nn1C (stereo not drawn)	x	x	x	x	n	n
COc1ccccc1CN1CCN(C(=O)c2ccco2)CC1	50.1µM	1µM	22.4µM	u	n	n
CCC[C@@H](CN1CCC[C@H]1CN1C(N)=NC[C@@H]1Cc1ccccc1)N1C[C@@H]([C@H](C)CC)N(CCCC2CCCC2)C1=N	n	u	x	x	n	-87
O=c1c2ccccc2nc(-c2ccccc2)n1/N=C/c1ccc([N+](=O)[O-])cc1	n	n	n	n	n	n
CN1C(=O)Cc2cc(S(=O)(=O)NCc3ccccc3Cl)ccc21	n	n	n	n	x	x
COc1ccc(NC(=O)CSc2nc3c(oc4ccccc43)c(=O)n2-c2ccccc2)cc1OC	n	n	n	n	x	x
Cc1ccccc1C(=O)Nc1nc2c(s1)CC(C(C)(C)C)CC2 (stereo not drawn)	n	n	n	n	x	x
CCCc1nnc(NC(=O)Cc2coc3cc(C)cc(C)c23)s1	n	n	n	n	x	x
O=C(O)C1CCN(Cc2ccccn2)CC1	n	u	25µM	u	n	n
Cc1cccc(-c2n[nH]c(=S)n2Cc2ccccc2)c1	n	40µM	0.71µM	n	n	n
Cc1cc(OC(C)C(=O)Nc2ccncc2)ccc1Cl (stereo not drawn)	n	n	n	n	n	n
O=S(=O)(Nc1ccc(Cl)cc1NS(=O)(=O)c1ccccc1)c1ccccc1	n	n	x	x	u	n
O=C(Nc1ccccc1C(=O)O)c1cccc(S(=O)(=O)Nc2ccc(Br)cc2)c1	n	n	n	n	u	n
CCCOc1ccc(Cl)cc1/C=C1/C(=O)ON=C1C	n	7.9µM	32µM	n	2.4µM	n
O=C(Nc1ccc(CN2CCOCC2)cc1)c1ccc(-c2cccc(Cl)c2)o1	n	n	18µM	u	n	n
CC(C)NC(=O)OCc1c(COC(=O)NC(C)C)c([N+](=O)[O-])n2c1CCC2	x	x	x	x	n	n
CCOC(=O)N1CCN(c2ncc(C(F)(F)F)cc2Cl)CC1	n	n	n	n	n	n
CCOC(=O)c1c(C)[nH]c(C(=O)OCC(=O)Nc2cccnc2Cl)c1C	n	n	u	n	n	n
SMILES	HP1b chromo inh	JMJD2A Tudor inh	G9a block	BAZ2B inh	PLK1 PBD block	PI5P4Ka inh
COc1ccc(OCc2nc3ccc(S(=O)(=O)Nc4ccccc4Cl)cc3[nH]2)cc1	n	40µM	n	n	n	n
Cc1ccc(/C=C/c2nc3ccccc3[nH]2)cc1	n	n	n	n	x	x
Cc1cccc(Nc2nc(N)c([N+](=O)[O-])c(N3CCC(C)CC3)n2)c1	u	32µM	50µM	u	n	n
CCN1CCN(C(=S)Nc2ccc3nc4n(c(=O)c3c2)CCCCC4)CC1	n	n	44.7µM	n	n	n
CNC(=O)CN1C(=O)CSc2ncccc21	n	n	n	n	n	n
Cc1c(Cl)cccc1NC(=O)Nc1c[nH]c(=O)[nH]c1=O	n	n	n	n	x	x
COc1ccc(C2NC(=O)NC(C)=C2C(=O)OC2CCC(C)CC2)cc1 (stereo not drawn)	n	n	n	n	n	n
O=C(CSc1nccn1Cc1ccccc1)NCc1ccco1	n	u	u	u	x	x
COC(=O)/C=c1/s/c(=C(/C#N)C(=O)N2CCOCC2)n(-c2ccccc2)c1=O	n	n[11.4 µM]	u	n	26.7µM	n
CC1ON=C(c2cccc3ccccc23)N(C)C1=O (stereo not drawn)	x	x	x	x	n	n
CC(=O)N1CCc2cc(Br)cc(S(=O)(=O)NCc3ccccn3)c21	n	79µM	u	n	u	n
O=C(O)CSc1nnc(NC(=O)c2ccc3c(c2)OCO3)s1	n	n	n	n	n	u
COc1cccc(C(=O)c2cn(CC(=O)NCc3ccccc3)c3nc(C)ccc3c2=O)c1	n	u	n	n	x	x
Cc1nnc(SCC2=C(C(=O)O)N3C(=O)C(NC(=O)Cn4ncc(Cl)c4C)C3SC2)s1 (stereo not drawn)	n	u	28µM	u	u	n
CNS(=O)(=O)c1cn(CC(=O)N2CCN(c3ccc(Cl)cc3)CC2)cc1S(=O)(=O)NC	n	n	n	n	x	x
CC(=O)Oc1ccc(-c2ccc(C(=O)NCCc3ccc(S(N)(=O)=O)cc3)cc2)cc1	n	n	71µM	n	n	n
CCCOc1ccc(C2c3c(oc4cc(C)c(C)cc4c3=O)C(=O)N2CCCN(C)C)cc1OCC (stereo not drawn)	n	n	u	n	n	n
CCOC(=O)c1c(C)oc2ncnc(N3CCN(c4ccccc4)CC3)c12	n	n	n	n	x	x
CCOc1ccc(S(=O)(=O)N2CCCCC2)cc1NC(=O)Cc1cccs1	n	n	16µM	n	n	n
COc1ccc(NC(=O)C2(C)CCN2C(=O)CC2CCCC2)cc1OC (stereo not drawn)	x	x	x	x	n	n
COc1ccc(/C=C/CN2CCN(CC(C)C)C(CCO)C2)cc1 (stereo not drawn)	n	n	u	n	n	n
CN(C)S(=O)(=O)c1ccc(NCC2COc3ccccc3O2)c([N+](=O)[O-])c1 (stereo not drawn)	u	25.1µM	u	u	29.9µM	n
CN(Cc1ccccc1)c1nc(-c2ccc(F)cc2)cc(C(F)(F)F)n1	n	n	n	n	x	x
COc1ccccc1OCC(=O)Nc1cc(-c2ccc(C)cc2)no1	n	n	n	n	x	x
CCOc1ccc(-n2c(SCC(=O)N3CCOCC3)nc3c([nH]c4ccccc43)c2=O)cc1	n	n	n	n	x	x
O=C(NCc1ccccc1)C1Cc2ccccc2CN1C(=O)c1ccco1 (stereo not drawn)	n	n	n	n	n	u
